The supplement of paper PMC11417369
± gives the standard deviation of the averaged measurements. The full ranking holds about 25,000 sequences; the median of “ln(normalized median fluorescence intensity)” is about 10, and the highest 2% start at about 12. The sample holds the highest values, similar sequences and a random draw of the others, so the mix is not that of the screen.

System: PfAP2-G AP2 domain (GST-tagged)
Experiment: gcPBM binding intensity (ln(normalized median fluorescence intensity)); higher = stronger DNA binding
In short: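 Plasmodium falciparum DNA-binding domains carrying a GST tag were expressed in E. coli and applied for 1 h, at about 25 μg on average, to an Agilent 4 × 180k array. The array held primer-extended double-stranded 36-bp intergenic genomic probes together with negative controls, and binding took place in 1× PBS with 1% milk, 0.2 mg/ml BSA, 0.5% salmon testes DNA and 0.03% Triton X-100. An Alexa488 anti-GST antibody detected bound protein, and the array was scanned at 488 nm. Binding intensity is taken as the highest Masliner-normalised natural-log median intensity across replicate spots of either probe orientation.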

| Sequence | gcPBM binding intensity (ln) |
| --- | --- |
| TAGTTTTCTTAAAGATGTACTTATTAAAAATAAACT [XGTACX_site1001] | 11.3 ± 1.1 |
| AAATATATATAAGCGTGTACACATTCTGAGTGTTGT [XGTACX_site1088] | 11.7 ± 1.1 |
| TAGTATTATTTTTTTTGTACATATAAATGTAAAATA [XGTACX_site5282] | 11 ± 0.71 |
| AAGGTATAGAAACACACACACGTGAATATAGTTTAA [CACACA_site5109] | 10.01 ± 0.028 |
| TTAACTTATTTGTAAAGTACATTAATAAAAAGAAAA [XGTACX_site1588] | 11.1 ± 0.42 |
| AAAAAAAAATGTCATGGTACACAATTTTTTCTTTTT [XGTACX_site4505] | 11 ± 0.56 |
| TTTTCATTTGAAAGTCGTACAAGTTCGAAAAAAGGA [XGTACX_site6840] | 11.6 ± 1.2 |
| ATACGCACACATATATGTACATATTGTATATATATA [XGTACX_site3962] | 11.2 ± 0.71 |
| ACAAGATGATGGAAATGTACATAAAAAGAATCATAT [XGTACX_site8682] | 11.2 ± 0.63 |
| TAAAGTAAAGACATACTTATTTTCCATCCACTTCTT [CACACA_negctrl_site1288] | 10 ± 0.18 |
| TAAGAAAAAGGCACACGTACATAATTCAAAATAAAT [XGTACX_site982] | 11.3 ± 0.67 |
| AAATATAATTAATGATGTACACTTATAGATATTGAT [XGTACX_site8435] | 11.4 ± 0.68 |
| AAAACTATAATGAATAGTACATAAAAATGGATATAT [XGTACX_site6056] | 11 ± 0.5 |
| AAAAAAGATATATAAACACACATATTTATATACACA [CACACA_site6866] | 9.66 ± 0.16 |
| TATTCCAAAAATGTGTGTACATAAATACAATATTAT [XGTACX_site2653] | 11.4 ± 0.89 |
| AATAATTATAAAAAATGTACAAAAAAAAAAAAAAAA [XGTACX_site3681] | 10.5 ± 0.83 |
| ATATAAAAAAATTGCACACATAAATATATACATATA [CACACA_site1218] | 10.12 ± 0.064 |
| GCCTATATGTTTAGTTGTACTCCTAATATTATTTGT [XGTACX_site6060] | 11.7 ± 1.1 |
| ATATAAATATTTATTAGTACACATTAGTGTAGTTTT [XGTACX_site4493] | 11.5 ± 0.88 |
| AAATAAATAAGAAACGCATGCATATATAATATATAA [TGCATGCA_site326] | 9.83 ± 0.057 |
| TAAGAAATAAATAGTACACACATAGACACCCACCCA [CACACA_site8429] | 11.7 ± 0.8 |
| AAAATGTGCCCACGCGTACACACAAAAAAAGAAAAA [CACACA_site2004] | 11.6 ± 0.79 |

| Sequence | gcPBM binding intensity (ln) |
| --- | --- |
| ATATATTCATTTTTATGTACGTAAATTGTAAATTGG [XGTACX_site8242] | 11.6 ± 0.92 |
| CTTCTTGTAAAATTTGCATGTAATTAAAAGAGAATG [TGCATGCA_site484] | 10.2 ± 0.3 |
| AATGGTTCAACGTAGTGTACGTAATAAATAATAAAT [XGTACX_site8668] | 11.8 ± 0.95 |
| GATTATATATGAAAATGTACAAATATATATATATAT [XGTACX_site5963] | 10.8 ± 0.28 |
| AAAAAAGAAAAAAGGACACACATAAATATACTCACG [CACACA_site2904] | 11.2 ± 0.91 |
| AAAGATAAAATATATACACACACATAAATACGTACA [CACACA_site8275] | 11.3 ± 0.88 |
| TAGGGTAGTTATAATTGTACTTTTCTCCAAAAAAAA [XGTACX_site7321] | 11.3 ± 0.81 |
| TACATATTTTTTATGTGTACATATTTTTTATGTGTG [XGTACX_site444] | 11.5 ± 0.68 |
| CCAATAATATATAGAAGTACAGAAAAAAAAAAAAAA [XGTACX_site2049] | 11.5 ± 1.1 |
| TATTATCTGTAGTGTACACATATTATATAGTACTTT [CACACA_site4582] | 11.8 ± 1 |
| AAAATATATATATATATATATATATGTATACTCCTA [XGTACX_negctrl_site312] | 10 ± 0.29 |
| TTTCCTGGTCAAGGGGTTACGGTTACGTCCTCTTGC [CACACA_negctrl_site856] | 10.7 ± 0.49 |
| AATAATATTTAATACGCACACAATAATAATATAAAA [CACACA_site1763] | 10.4 ± 0.32 |
| CTATAATAGAAGTGTACACACATATTTATGTCTGTA [CACACA_site7462] | 11.7 ± 0.93 |
| AAAAATTACCCTTGTGTACACATATATTATCTGTAT [CACACA_site4513] | 11.6 ± 0.95 |
| TTATTTTTTAGTAGTACACACTTTTTGTACCTTTTA [CACACA_site4503] | 11.8 ± 1.1 |
| TGAAAAATAAATAAATGTACATATATATATATATAC [XGTACX_site7310] | 10.9 ± 0.49 |
| AAATATAAAAGTATATGTACATATATATATATATAT [XGTACX_site7446] | 11.2 ± 0.64 |
| CTTTATATATTTTATTGTACTTAAAAAAAAAAAAAA [XGTACX_site2134] | 11.4 ± 1.1 |
| AAATTTAAATAATGTGCGCATCTTAATATATATAAG [GTGCAC_site9890] | 10.2 ± 0.13 |
| TCATACATTTTCCTTGCACACATTTATAATTAATGT [CACACA_site614] | 10.5 ± 0.17 |
| CATATTCCCCCCCACACACACACACGCATACATACC [CACACA_site7148] | 11.8 ± 0.6 |

| Sequence | gcPBM binding intensity (ln) |
| --- | --- |
| TACATACACGGACACACACACATATATATATATATA [CACACA_site5883] | 11.3 ± 0.88 |
| CAAAGATAAAATGATGCACACAAAAGGGTGTAATAT [CACACA_site8499] | 10.25 ± 0.014 |
| ATGACATGTTCTAAATGTACATTTTTTAACCCTTTT [XGTACX_site1858] | 10.8 ± 0.4 |
| TTAGTTATTATAATTTGTACACAAATGGTAAAGTAT [XGTACX_site2343] | 11.2 ± 0.71 |
| ATATATGTATATTTTTGTACGCATAAATATATTTTT [XGTACX_site827] | 11.3 ± 0.83 |
| AAGAAAATTAAATTAACACACATAAATATATATATA [CACACA_site1664] | 9.85 ± 0.28 |
| ATATAAAAATGTGTATGTACACACTTTATTTTTAAT [XGTACX_site5272] | 11.4 ± 0.74 |
| TATATTTATAACAACACACACAGATCATAAAACTGC [CACACA_site7086] | 10.2 ± 0.12 |
| AATGTGTACGCACGCACACACAAAAAAATATATATA [CACACA_site2913] | 11.6 ± 1.2 |
| ATCCTTTATTTTTTTTGTACATAAAAATAACTCGAG [XGTACX_site3885] | 11.1 ± 0.62 |
| TAAATTATTTATAAAGCACACAAGAAAAAATAAAAT [CACACA_site2132] | 10.2 ± 0.092 |
| TAAAATATTACGTGTACACATAAATAAAAATAAAAA [CACACA_site5066] | 11.8 ± 0.92 |
| TTAGTTTATTGGTACTGTACTTTTTTTTTCTCCATT [XGTACX_site8618] | 11.9 ± 0.91 |
| TTATTTATTTTTATATGTACACAAAAAAAAAAAAAA [XGTACX_site1459] | 11.5 ± 1.1 |
| ATACATATATAATTATGTACGTATATTTTATATAAC [XGTACX_site4292] | 11.6 ± 0.91 |
| GTTTTAAAACAAATATGTACACATAATATAGGAAAG [XGTACX_site1803] | 11.7 ± 0.82 |
| ATAATAAACATATATGTACACACATATACATATATA [CACACA_site8924] | 11.3 ± 0.94 |
| TTATTTTTTTTTTTTTGTACACAATTTGACACATTA [XGTACX_site7983] | 11.5 ± 0.91 |
| TGAAATAAAATTTGTACACACATATTTATTTATATA [CACACA_site6421] | 11.2 ± 0.97 |
| TTTTTTTTTTTGTTCACACATATACTTTTATTTTGG [CACACA_site4250] | 10.2 ± 0.23 |
| AGGTACTTTTTTAAAACACACATATAACATATACAC [CACACA_site6629] | 11.3 ± 1.1 |
| AGGCGTGAAATATACGTACACACATTATTTATATTT [CACACA_site2558] | 11.6 ± 1 |

| Sequence | gcPBM binding intensity (ln) |
| --- | --- |
| TATAAAAATAAAAAAAGTACACATAAAAATATATAT [XGTACX_site5189] | 11.5 ± 0.78 |
| TTAGTATATTTTTCCTGTACGTACTCAGATACAAAT [XGTACX_site7397] | 11.7 ± 0.91 |
| CGCCCACAGATATATACACACATATATAAATAAATA [CACACA_site6877] | 10.1 ± 0.3 |
| TTTTCTTTTTTCTGTTGTACTAAAAATAATTTTGTA [XGTACX_site5171] | 11.3 ± 0.87 |
| TTTGCCCAAAAAGGTACACACCACAATGTACATAAA [CACACA_site4599] | 11.9 ± 1.1 |
| TAAAAAAAAATAAAAAGTACATATATATATATATAT [XGTACX_site1155] | 11.1 ± 0.86 |
| AAAAAAAAAAGGTGTACATGCAAAATAAATTCTTAA [TGCATGCA_site556] | 11.6 ± 1.1 |
| AATGATTGATTTTATTGTACGTACTCGGAATATGGT [XGTACX_site4976] | 11.8 ± 1 |
| TTAAAATTAAAATACGTACACACCTTATCTTTTTGG [CACACA_site7982] | 11.6 ± 0.81 |
| TCATATTTCCATAGGAGTACATAAAAAAAATAATAT [XGTACX_site7601] | 11.7 ± 1.2 |
| TATATTTGTGCGTGTACACATTTGAAAAAATATATA [CACACA_site5079] | 11.6 ± 0.88 |
| AATTTAATATAATGCACACATAAAAAAAAAATCAAA [CACACA_site1] | 10.1 ± 0.18 |
| ATAAGGAAGGGATGCACACAAAAGGGTACATAAGAA [CACACA_site4006] | 11.4 ± 0.71 |
| AAAAAAAAAATTAAAAGTACAGAAAATAAATAAATA [XGTACX_site7470] | 11.4 ± 0.82 |
| ATATATATATATATGTGTACACAAAAAATATTATAT [XGTACX_site5741] | 11.6 ± 0.83 |
| ATAAAATAATCTTATGCACACCAAAAATTTATATAA [CACACA_site8332] | 10.2 ± 0.12 |
| GTTGTTATATAAAGGAGTACATAATAACACAAATAT [XGTACX_site615] | 11.7 ± 1.2 |
| ATTAAAATAATACGTACACACATGTATAATACATAT [CACACA_site1005] | 11.5 ± 0.91 |
| CATGCTTATATGTGCACACACAAAAGAAAAGAAAAA [CACACA_site1655] | 10.6 ± 0.62 |
| CAACACTTATTGAAACGTACGCATATAGTTTCTTTT [XGTACX_site8960] | 11 ± 0.55 |
| TTATTTTTTTTGTGTTGTACAATTTATTACTACTAA [XGTACX_site346] | 11.3 ± 0.82 |
| ATATATATATATATATGTACATATATTTTTATTTAT [XGTACX_site3508] | 11.2 ± 0.76 |
